Compounds with a hit are over-represented: about 2.4% of the library has one in this group of screens.
C diff growth: C. difficile growth inhibition. Clostridium difficile clinical isolate growth, OD600, 24 h; active compounds read low. growth activity, negative = inhibition, % at 16 µg/mL (by protocol). actives 0.25% (n = 86,000). AID 1259249;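 active = mean growth activity at or below -80% and every replicate also at or below -80%; inconclusive = mean at or below -80% but some replicate above -80%; inactive = mean growth activity above -80%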;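 also: 0% = DMSO wells and -100% = levofloxacin 16 µg/mL wells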
Pf Dd2 growth: inhibitors of Plasmodium falciparum Dd2 growth; activity change, % at 10 µM; AID 1159554; P. falciparum Dd2 growth, SYBR Green, 72 h; active compounds read low; actives 2.3% (n = 94,000); in the data active = activity change below about -80%; inconclusive = no clear call, values can overlap the other calls
The depositor's hits bear a star.

How did C[C@@H]1CN([C@H](C)CO)C(=O)c2c(c3ccccc3n2C)-c2ccccc2CO[C@H]1CN(C)S(=O)(=O)c1ccc(F)cc1 do in these assays?
Pf Dd2 growth: -40

Results for C[C@@H]1CN([C@@H](C)CO)C(=O)c2cc(NC(=O)Nc3ccccc3)ccc2O[C@@H](C)CCCCO[C@@H]1CN(C)C(=O)C1CCCCC1 ?
C diff growth: -1; Pf Dd2 growth: -84*

Results for CO[C@H]1CN(C)C(=O)c2cc(NC(=O)Nc3cccc(F)c3)ccc2OC[C@@H](C)N(C(=O)Nc2c(C)noc2C)C[C@@H]1C ?
Pf Dd2 growth: -3

How did CO[C@H]1CN(C)C(=O)c2cc(NC(=O)NC3CCCCC3)ccc2OC[C@H](C)N(C)C[C@@H]1C do in these assays?
C diff growth: -1; Pf Dd2 growth: 34

How did COc1ccc2c3c(n(C)c2c1)[C@H](CO)N(C(=O)C1CCC1)CC31CCN(Cc2cccc(F)c2)CC1 do in these assays?
C diff growth: -7; Pf Dd2 growth: -84*

How did Cc1cccc(-c2ccc([C@H]3[C@@H](CO)N4CCCCN(CCC(F)(F)F)C[C@@H]34)cc2)c1 do in these assays?
C diff growth: 23; Pf Dd2 growth: -36

Results for Cc1ccc(S(=O)(=O)Nc2ccc3c(c2)CC(=O)N([C@@H](C)CO)C[C@@H](C)[C@H](CN(C)C(=O)NC2CCCCC2)O3)cc1 ?
C diff growth: -9; Pf Dd2 growth: 2

What do the screens show for `O=C(NC[C@@H]1[C@H](c2ccccc2)[C@@H](CO)N1C(=O)Cc1ccncc1)C1CCC1`?
C diff growth: 0; Pf Dd2 growth: 1

How did O=C(Nc1ccccc1)[C@@H]1[C@@H](CO)[C@@H]2Cn3c(cccc3=O)[C@@H]2N1Cc1ccccc1Cl do in these assays?
C diff growth: 13; Pf Dd2 growth: -14

What do the screens show for `COc1ccccc1NC(=O)N1CCCCN2[C@@H](CO)[C@@H](c3ccc(C#CC4CCCC4)cc3)[C@@H]2C1`?
C diff growth: 58; Pf Dd2 growth: -64

How did C[C@@H]1CN([C@@H](C)CO)C(=O)c2c(c3ccccc3n2C)-c2ccccc2CO[C@H]1CN(C)C(=O)Nc1ccccc1C(F)(F)F do in these assays?
C diff growth: 10; Pf Dd2 growth: -90*

Results for COc1ccc2c3c(n(C)c2c1)[C@@H](CO)N(C(=O)C1CCC1)CC31CCN(Cc2cccc(F)c2)CC1 ?
C diff growth: -3; Pf Dd2 growth: -72

Results for COc1ccc(S(=O)(=O)N(C)C[C@H]2OCCCC[C@@H](C)Oc3ccc(NS(=O)(=O)c4ccc(F)cc4)cc3C(=O)N([C@@H](C)CO)C[C@H]2C)cc1 ?
C diff growth: 6; Pf Dd2 growth: -51

What do the screens show for `C[C@H](CO)N1C[C@H](C)[C@H](CN(C)Cc2ccc3c(c2)OCO3)Oc2ccc(NC(=O)c3ccncc3)cc2C1=O`?
C diff growth: 0; Pf Dd2 growth: 8

What do the screens show for `CC(C)NC(=O)Nc1cccc2c1O[C@H](CN(C)Cc1ccc(C(=O)Nc3ccccc3N)cc1)[C@H](C)CN([C@@H](C)CO)C2=O`?
C diff growth: -1; Pf Dd2 growth: -84*

Results for COc1ccc2c3c([nH]c2c1)[C@@H](CO)N(Cc1ccc(Cl)cc1)CC31CN(Cc2nccs2)C1 ?
C diff growth: 4; Pf Dd2 growth: -70

How did C[C@H](CO)N1C[C@H](C)[C@@H](CN(C)S(=O)(=O)c2ccc(Cl)cc2)OCCCC[C@H](C)Oc2ccc(NC(=O)C3CCCCC3)cc2C1=O do in these assays?
C diff growth: 6; Pf Dd2 growth: -67

Results for C[C@@H]1CCCCO[C@H](CN(C)S(=O)(=O)c2ccc(Cl)cc2)[C@H](C)CN([C@@H](C)CO)C(=O)c2cc(NC(=O)C3CCCCC3)ccc2O1 ?
C diff growth: -7; Pf Dd2 growth: -80

What do the screens show for `C[C@H](CO)N1C[C@H](C)[C@@H](CN(C)C(=O)Nc2cccc3ccccc23)OCCCC[C@H](C)Oc2ccc(NC(=O)CCC(F)(F)F)cc2C1=O`?
C diff growth: 3; Pf Dd2 growth: -37

What do the screens show for `O=C(C[C@H]1CC[C@@H](NC(=O)C2CCOCC2)[C@@H](CO)O1)NCc1ccccc1Cl`?
Pf Dd2 growth: -2

Results for CO[C@H]1CN(C)C(=O)c2cc(NC(=O)Nc3ccc(Cl)c(Cl)c3)ccc2OC[C@H](C)NC[C@@H]1C ?
C diff growth: -97*; Pf Dd2 growth: -16

Results for Cc1ccc(S(=O)(=O)N(C)C[C@@H]2OCCCC[C@@H](C)Oc3ccc(NC(=O)NC4CCCCC4)cc3C(=O)N([C@@H](C)CO)C[C@@H]2C)cc1 ?
C diff growth: 14; Pf Dd2 growth: -86*

How did C[C@@H]1CCCCO[C@@H](CN(C)Cc2ccc(C(F)(F)F)cc2)[C@@H](C)CN([C@H](C)CO)C(=O)c2cc(NC(=O)Cc3ccccc3)ccc2O1 do in these assays?
Pf Dd2 growth: 1

Results for COc1ccc(CN(C)C[C@H]2Oc3ccc(NC(=O)Cc4cn(C)c5ccccc45)cc3CC(=O)N([C@H](C)CO)C[C@H]2C)cc1 ?
C diff growth: -13; Pf Dd2 growth: 31

What do the screens show for `C[C@H]1CCCCO[C@H](CN(C)C(=O)Nc2cccc3ccccc23)[C@@H](C)CN([C@@H](C)CO)C(=O)c2cc(NC(=O)C3CCCCC3)ccc2O1`?
C diff growth: -18; Pf Dd2 growth: -86*

Results for N#C[C@H]1[C@H](c2ccc(C#Cc3ccccc3F)cc2)[C@H](CO)N1C(=O)c1cccnc1 ?
C diff growth: 4; Pf Dd2 growth: -87*

Results for O=C(CN1CCOCC1)NCC[C@H]1CC[C@@H](NC(=O)Nc2ccc(C(F)(F)F)cc2)[C@H](CO)O1 ?
Pf Dd2 growth: 6

Results for CC(C)NC(=O)Nc1cccc2c1O[C@H](CN(C)C(=O)Nc1cccc3ccccc13)[C@@H](C)CN([C@@H](C)CO)C2=O ?
C diff growth: -8; Pf Dd2 growth: -5

What do the screens show for `COc1ccc(C#Cc2cnc3c(c2)C(=O)N([C@@H](C)CO)C[C@H](C)[C@@H](CN(C)C)O3)cc1`?
C diff growth: -4; Pf Dd2 growth: -42

What do the screens show for `C[C@@H]1CN([C@H](C)CO)C(=O)c2cc(NC(=O)C3CCCCC3)ccc2O[C@@H](C)CCCCO[C@H]1CN(C)C(=O)Nc1cccc2ccccc12`?
C diff growth: 3; Pf Dd2 growth: inconclusive

What do the screens show for `COc1ccc(C#Cc2cnc3c(c2)C(=O)N([C@H](C)CO)C[C@H](C)[C@H](CN(C)S(=O)(=O)c2ccccc2)O3)cc1OC`?
C diff growth: 5; Pf Dd2 growth: -76

How did COc1ccc(S(=O)(=O)N(C)C[C@@H]2OCCCC[C@@H](C)Oc3ccc(NC(=O)Nc4ccccc4)cc3C(=O)N([C@H](C)CO)C[C@H]2C)cc1 do in these assays?
C diff growth: -4; Pf Dd2 growth: -79

Results for CCC(=O)N1CC2(CCN(C(=O)Nc3ccc(F)cc3)CC2)c2c([nH]c3cc(OC)ccc23)[C@H]1CO ?
C diff growth: 4; Pf Dd2 growth: -84*

Results for Fc1cccc(CN2C[C@@H]3N[C@H](C2)[C@@H]3c2ccc(-c3cccc(F)c3)cc2)c1 ?
C diff growth: -94*; Pf Dd2 growth: -62

How did C[C@@H]1CN([C@H](C)CO)C(=O)Cc2cc(NC(=O)Nc3ccccc3)ccc2O[C@@H]1CN(C)C do in these assays?
C diff growth: 1; Pf Dd2 growth: 1

What do the screens show for `O=C(NCC[C@H]1CC[C@@H](NC(=O)c2cnccn2)[C@@H](CO)O1)c1ccc2c(c1)OCO2`?
C diff growth: 1; Pf Dd2 growth: 5
